Sampled rows, rich in hits. Any-hit rate of the full collection: about 8.8%.
LMNA splice mod: changes lamin A minigene splicing in HeLa cells. HeLa LMNA splicing GFP/RFP minigene ratio, 48 h. 0.01% of 200,000 active. AID 1487. Potency, µM (series often up to 46.1 µM), hits mostly inhibitors; active = well fitted inhibition curve with a large enough effect in the signal ratio, with a control signal flat, not every such curve was filed as active; inconclusive = small, poorly fitted or top-dose-only effect, or effect the other way, or a change in a side signal; the % refers to the signal ratio
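S3 HeLa cells stably expressing lamin A-EGFP splicing minigene plus DsRed2, 600 cells/well, 48 h compound exposure at 37C. Laser-scanning cytometry; analysed as GFP (500-530 nm)/RFP (575-640 nm) total intensity ratio; 0.5% DMSO vehicle.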
HTT ATP protect: cytoprotection in Huntington HTT-Q103 PC12 cell model; PC12 HTT-Q103 induced, cytoprotection, ATP luminescence, 40 h; 0.14% of 230,000 active; Potency, µM (highest dose often 56.4 µM), most hits filed as activators; note: nearly all actives have a fitted effect of over 45% in size
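Readout: ATPlite luminescence (ATP level). Model: stable PC12, inducible Htt exon1 Q103-GFP. Inducer: tebufenozide, 100 nM final. Compounds: dose series. No G418 in medium.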
HPGD inh: blocks human HPGD enzyme activity; 4.3% of 150,000 active; P15428; Potency, µM, usual class: inhibitors; purified HPGD, NADH fluorescence kinetic, PGE2 substrate; active = well fitted inhibition curve with a large enough effect, not every such curve was filed as active; inconclusive = small, poorly fitted or top-dose-only effect, or another doubt; inactive = no such curve, though single readings can be large or run the other way
Target sequence (P15428 whole entry, looked up): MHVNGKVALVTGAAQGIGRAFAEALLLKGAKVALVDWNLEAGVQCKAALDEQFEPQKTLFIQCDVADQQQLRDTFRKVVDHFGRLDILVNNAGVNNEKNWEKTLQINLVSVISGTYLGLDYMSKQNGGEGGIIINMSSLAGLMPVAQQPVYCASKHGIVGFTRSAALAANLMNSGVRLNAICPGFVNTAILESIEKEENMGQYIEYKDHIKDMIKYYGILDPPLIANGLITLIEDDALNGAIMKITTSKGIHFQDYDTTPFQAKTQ
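NADH formation kinetics: reaction with 30 uM PGE2 and 1 mM NAD+ (final), 20 nM enzyme, Tris-HCl pH 8 with Tween 20, after 15 min compound preincubation at room temperature. Fluorescence change, last versus first of five reads.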
ALDH1A1 block: blocks purified human ALDH1A1 activity | Purified ALDH1A1, NADH fluorescence, propionaldehyde substrate | Potency, µM (series often up to 75.3 µM), hits mostly inhibitors | 7.3% of 220,000 active | AID 1030; active = well fitted inhibition curve with a large enough effect, not every such curve was filed as active; inconclusive = small, poorly fitted or top-dose-only effect, or another doubt; inactive = no such curve, though single readings can be large or run the other way
Target sequence (P00352 whole entry, looked up): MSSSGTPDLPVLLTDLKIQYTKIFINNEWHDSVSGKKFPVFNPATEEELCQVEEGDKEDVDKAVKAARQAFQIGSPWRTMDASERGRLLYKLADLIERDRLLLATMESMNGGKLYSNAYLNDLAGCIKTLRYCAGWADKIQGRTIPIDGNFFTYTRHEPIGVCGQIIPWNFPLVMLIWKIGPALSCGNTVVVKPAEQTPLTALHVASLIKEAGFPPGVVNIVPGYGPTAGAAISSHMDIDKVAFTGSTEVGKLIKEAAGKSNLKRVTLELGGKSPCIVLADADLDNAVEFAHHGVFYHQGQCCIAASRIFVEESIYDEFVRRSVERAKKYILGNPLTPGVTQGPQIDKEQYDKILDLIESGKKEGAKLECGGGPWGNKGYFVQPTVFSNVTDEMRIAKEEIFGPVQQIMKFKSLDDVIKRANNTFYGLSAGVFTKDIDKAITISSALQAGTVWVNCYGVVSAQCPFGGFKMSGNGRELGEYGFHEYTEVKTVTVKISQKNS
HTT aggregate: inhibitors of mutant huntingtin aggregate formation in PC12 cells | 1.1% of 220,000 active | PC12 HttQ103-GFP aggregates, Acumen cytometry, 40 h | Potency, µM (top dose mostly 46.1 µM), usual class: inhibitors; note: nearly all actives have a fitted effect of over 60% in size
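Steps: seed 1500 PC12 HTTQ103-GFP cells/well; add tebufenozide, 100 nM final; add compound titration; add ATPLite reagent; quantify GFP aggregates by laser scanning cytometry.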
Numbers stand for hits; 0 = inactive; ? = inconclusive; - = no result shown; [ ] = another dose, or the depositor's remark. Unless noted, calls come from the whole dose curve; as a rule, active = well fitted curve in the direction sought with a large enough effect; inconclusive = small, poorly fitted or top-dose-only effect, or another doubt; inactive = no such curve, though single readings can be large; an effect the other way counts as inactive or inconclusive.

SMILES	LMNA splice mod	HTT ATP protect	HPGD inh	ALDH1A1 block	HTT aggregate
CC(=O)Nc1cccc(NC(=O)CSc2nc(C)c(C)c(C)c2C#N)c1	0	0	?	10µM	0
Cc1ccc(OC(=O)c2ccc(N3CCOCC3)c([N+](=O)[O-])c2)cc1	0	0	?	7.1µM	0
CCCOc1cccc(C(=O)NC(=S)Nc2ccccc2)c1	?	0[10 µM]	0	18µM	0
Cc1ccc(-c2cc(C(=O)N/N=C/C=C/c3ccccc3)n[nH]2)s1	?	0[10 µM]	32µM	?	0
O=C(CSc1nc2ccccc2s1)NCc1ccc2c(c1)OCO2	0	0[10 µM]	32µM	14µM	0
CC1=C(C(=O)Nc2ccccc2)C(c2cccs2)NC(=O)N1 (stereo unspecified)	0	-	-	0	-
CC(C)CC(c1nnnn1C1CCCC1)N1CCC(C(N)=O)CC1 (stereo unspecified)	-	?	-	22µM	0
COc1ccc(C(=O)NC(=O)Nc2cc(C)ccn2)cc1	0	0[10 µM]	-	13µM	?
CCOc1ccc(CNC(=O)c2cnc(SC)nc2C)cc1	0	-	-	-	-
COc1ccc(-n2c(-c3cccc(C)c3[N+](=O)[O-])n[nH]c2=S)cc1	0	0	35.5µM	?	0
CCn1ncc(Br)c1C(=O)Nc1ccc(F)cc1F	0	0	0	0	0
Cc1ccc(N2CC(C(=O)Nc3ccc(S(=O)(=O)Nc4nccs4)cc3)CC2=O)cc1 (stereo unspecified)	-	0	-	20µM	0
CCCCc1nc2c(c3c1C[C@H](C)OC3)CN(C(=O)c1cccnc1)CC2	?	0[10 µM]	0	0[13.5 µM]	-
CC(=O)c1ccc(N2CCN(c3ccc(C(N)=O)cc3[N+](=O)[O-])CC2)cc1	-	0	-	0	0
O=C(/C=C/c1ccccc1[N+](=O)[O-])NC1CCCC1	-	0	-	14µM	0
COC(=O)COc1ccc(-c2nn(C)c(=O)c3ccccc23)cc1	0	0	0	0	0
CCCCNc1nc(C)nc2c1nc(C)n2CCC	-	0	0	0	-
Cc1cc(N2CCN(C(c3ccccc3)c3ccccc3)CC2)n2ncnc2n1	?	0	0	?	0
C/C(=N\NC(=O)CCCCCNC(=O)c1ccccc1)c1ccccc1O	0	0[10 µM]	0	0	?
Cc1ccc(S(=O)(=O)Oc2ccc(/C=N/NC(=O)c3nn(C)cc3Cl)cc2)cc1	0	0[10 µM]	0	?	0
Cn1cc(S(=O)(=O)c2ccccc2)c(=O)c2cc(F)c(N3CCN(c4ccccc4)CC3)cc21	0	-	-	-	-
Cc1cccc(NC(=O)CSc2nnc(-c3ccco3)c(-c3ccco3)n2)c1C	0[0.0737 µM]	0	10µM	3.5µM	0
Cc1nc([N+](=O)[O-])c(Sc2nc3ccc([N+](=O)[O-])cc3[nH]2)n1Cc1ccccc1	?	?	?	7.51µM	0
C=CCNC(=S)NNC(=O)Cn1c(-c2ccccc2)cc(=O)n2ncnc12	-	0[10 µM]	-	-	0[9.22 µM]
Cc1ccc(N2C(=O)C3N=NN(CC(=O)N4N=C(c5ccccc5)CC4c4ccccc4)C3C2=O)cc1 (stereo unspecified)	-	0	-	?	0
SMILES	LMNA splice mod	HTT ATP protect	HPGD inh	ALDH1A1 block	HTT aggregate
CCOc1cc(C2C(C#N)=C(N)SC(N)=C2C#N)ccc1OCCN1CCOCC1	0	0[0.074 µM]	22µM	7.9µM	?
Cc1oc(-c2ccc(Cl)cc2)nc1Cn1c(=O)cc(-c2ccccc2)c2c(C)nn(C)c21	0	-	-	-	-
CCOc1ccc(-n2c(=S)sc3c(=O)[nH]c(SCC(=O)C(C)(C)C)nc32)cc1	-	?	-	7.1µM	?
CC(=O)N1[C@H](Cc2ccccc2)C=C[C@]1(C)C(=O)O	-	0	0	28µM	-
CCC(CO)NC(=O)c1ccc(-c2nn(C)c(=O)c3ccccc23)cc1 (stereo unspecified)	0	0	32µM	0	0[9.22 µM]
NC(N)=Nc1nc(CSCC/C(N)=N\S(N)(=O)=O)cs1	-	-	0	0	-
CS(=O)(=O)CCC(C(=O)Nc1cccc(C(F)(F)F)c1)N1Cc2ccccc2C1=O (stereo unspecified)	0	-	-	-	-
Cc1ccc(-c2nn3c(C)nnc3s2)cc1NC(=O)c1ccc(-c2cccc(Cl)c2)o1	0	0	22µM	?	?
CC1CCCCN1c1ncnc(N)c1[N+](=O)[O-] (stereo unspecified)	?	0	-	0	10µM
CC1(C)CC(=O)C(N=Nc2cc(C(F)(F)F)ccc2Cl)=C(O)C1	0	0[10 µM]	-	1.4µM	0
CC(=O)OC(C)C	-	0	0	0	-
N#CC1=C(N)N(c2ccc(Cl)c(Cl)c2)C(=O)C1	0	0[10 µM]	-	28.2µM	0
Cc1nn(C2CCCCC2)c(N)c1-c1ccccc1	0	0	11µM	0	0
CCc1ccc(C(C)NC(=O)Cn2cnc3c(=O)n(C)c(=O)n(C)c32)cc1 (stereo unspecified)	0	0[10 µM]	0	28.2µM	0
CC(C)c1ccc(-n2cnn(-c3ncccc3[N+](=O)[O-])c2=O)cc1	-	0[10 µM]	-	14µM	0[9.22 µM]
O=C(CCc1ccccc1)NNC(=O)c1ccccn1	-	0	-	0	12.6µM
COC(=O)Nc1ccc(S(=O)(=O)N2CCC(C(=O)N3CCCC(C)C3)CC2)cc1 (stereo unspecified)	-	0	-	?	0[9.22 µM]
CC(C)c1nn2c(=O)cc(COC(=O)c3ccc(NC(=O)CCc4ccccc4)cc3)nc2s1	0	-	-	-	-
O=C(CONS(=O)(=O)c1ccc(Cl)cc1)NCCNc1ncc(C(F)(F)F)cc1Cl	0	0	-	13µM	0
COc1ccc(Cn2ccc3nc(C)c(C(=O)N4CCN(c5cccc(OC)c5)CC4)cc3c2=O)cc1	0	-	-	-	-
CCN1C(=O)/C(=C\c2ccncc2)SC1=Nc1ccc(C)c(C)c1	0	0[0.074 µM]	0	?	?
O=C(N/N=C/c1cccc([N+](=O)[O-])c1)C1COc2ccccc2O1 (stereo unspecified)	-	0	-	?	0
COc1ccc(CNC(=O)C23CN(Cc4ccccc4)CC2C(c2ccc([N+](=O)[O-])cc2)=NO3)cc1 (stereo unspecified)	0	0	0	?	0
N#C/C(=C\c1ccc(-c2ccc(S(=O)(=O)N3CCOCC3)cc2)o1)C(=O)NC1CC1	0	0[10 µM]	14µM	?	0
Cc1cc(C)nc(N(C#N)Cc2ccc([N+](=O)[O-])cc2)n1	-	0[10 µM]	-	0	0[9.22 µM]
SMILES	LMNA splice mod	HTT ATP protect	HPGD inh	ALDH1A1 block	HTT aggregate
COc1ccccc1OCc1ccc(C(=O)N2CCN3CCCC3C2)cc1 (stereo unspecified)	0	0	20µM	?	0[9.22 µM]
O=C1NN(c2ccc(Cl)c(Cl)c2)C(=O)/C1=C/c1cccc(OC(=O)c2cccs2)c1	0	0	10µM	?	0
Cc1nn(S(=O)(=O)c2ccc(C(C)C)cc2)c(C)c1S(=O)(=O)N1CCCCC1	0	-	-	-	-
Cc1nc(C)c(C(=O)NCc2ccccc2Cl)o1	?	0	25µM	22µM	?
Cc1cc(C)c(-n2[nH]nnc2=S)c(C)c1	-	0[10 µM]	-	22µM	0[9.22 µM]
CC(C)(C)C1CCC(=NNC(=O)C(=O)NCc2ccco2)CC1 (stereo unspecified)	0	0	-	0	0
Cc1ccc(CN(C(=O)c2ccc([N+](=O)[O-])cc2)c2ccccn2)cc1	0	-	-	-	-
OCc1nc2ccccc2n1CC(O)Cn1ccc2ccccc21 (stereo unspecified)	?	0	0	22µM	?
S=c1[nH]nc(-c2cccc(Br)c2)o1	0	0[1.9 µM]	0	6.3µM	0
CCOC(CNC(=O)c1ccc(N2CCc3ccccc32)c([N+](=O)[O-])c1)OCC	?	0[10 µM]	0	10µM	0
O=C(Nc1cc(Cl)cc(Cl)c1)C(NCC1CCCO1)c1ccccc1 (stereo unspecified)	0	0[10 µM]	-	4.5µM	0
COc1ccc(CCNC(=O)Cn2c(=O)n(-c3ccc(C)c(F)c3)c(=O)c3sccc32)cc1OC	0	0	-	6.31µM	0

Screening results deposited in PubChem by National Center for Advancing Translational Sciences (NCATS).
